Source: PubChem
In the library only some 18% were active in any assay of this set; here they are far more common.
TDP1 inh = inhibitors of human tyrosyl-DNA phosphodiesterase TDP1. Q9NUW8. recombinant TDP1, AlphaScreen DNA substrate cleavage. Potency, µM (top dose mostly 130 µM), most hits filed as inhibitors. 350,000 tested, 0.28% active; also: nearly all actives have a fitted effect of over 40% in size
Target sequence (Q9NUW8 whole entry, looked up): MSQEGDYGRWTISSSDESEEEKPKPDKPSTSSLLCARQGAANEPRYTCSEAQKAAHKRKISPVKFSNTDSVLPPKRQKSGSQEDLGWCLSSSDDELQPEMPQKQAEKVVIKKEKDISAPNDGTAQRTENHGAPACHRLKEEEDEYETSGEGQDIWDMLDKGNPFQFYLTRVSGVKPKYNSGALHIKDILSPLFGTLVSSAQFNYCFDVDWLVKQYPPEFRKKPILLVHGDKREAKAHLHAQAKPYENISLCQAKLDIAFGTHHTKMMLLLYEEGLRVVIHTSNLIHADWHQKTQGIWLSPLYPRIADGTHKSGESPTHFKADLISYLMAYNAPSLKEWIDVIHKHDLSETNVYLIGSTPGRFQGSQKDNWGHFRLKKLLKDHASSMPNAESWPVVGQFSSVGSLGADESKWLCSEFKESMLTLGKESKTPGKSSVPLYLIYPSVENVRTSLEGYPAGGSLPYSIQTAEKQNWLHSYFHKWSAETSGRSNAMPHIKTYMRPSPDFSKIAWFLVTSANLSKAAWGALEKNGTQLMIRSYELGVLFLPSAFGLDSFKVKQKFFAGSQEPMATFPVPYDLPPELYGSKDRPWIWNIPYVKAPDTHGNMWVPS
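Signal: AlphaScreen proximity between streptavidin donor and anti-FITC acceptor beads on intact substrate. Reaction: Tdp1 1 nM, substrate 15 nM final, 5 min RT after 15 min compound preincubation.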
TGFb SMAD3 inh = inhibitors of TGF-b signaling. Potency, µM (top dose mostly 46.1 µM), actives largely listed as inhibitors. 410,000 tested, 1.2% active. HepG2 CAGA-GFP TGF-b/SMAD3 reporter, GFP fluorescence, 18 h; TGF-beta stimulated, 500 pg/mL final; also: nearly all actives have a fitted effect of over 65% in size
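GFP signal (ex488/em500-530) from TGF-beta-stimulated HEPG2 CAGA-GFP cells, 500 pg/mL final, 18 h at 37 degrees C in DMEM plus 1% FBS, normalized to unstimulated and DMSO-stimulated controls.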
HepG2 tox = kills HepG2 cells in TGF-b inhibitor counter-screen. HepG2 CAGA-GFP viability, ATP luminescence, 18 h. Potency, µM (doses to about 46.1 µM), hits mostly cytotoxic. 410,000 tested, 0.76% active
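CellTiter-Glo luminescence gave cytotoxicity after 18 hours at 37 degrees C. The cells were HepG2 CAGA-GFP in 1% FBS DMEM, stimulated with 500 pg/mL TGF-beta after compound addition. %Activity was normalised to no-cell wells (complete cell-killing) and DMSO (no toxicity), and curves were fitted and classified.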
DT40 TDP1 CPT = DT40-hTDP1 cell growth loss with CPT; chicken DT40 Tdp1-/-;hTDP1 cells + 20 nM CPT, ATP luminescence, 48 h; Potency, µM (highest dose often 46.2 µM), most hits filed as inhibitors; 420,000 tested, 12% active; AID 686979; also: nearly all actives have a fitted effect of over 55% in size
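Chicken DT40 Tdp1-/- cells stably complemented with human TDP1 were seeded at 400 cells/well in medium containing 20 nM camptothecin, exposed to pin-transferred compounds, and grown at 37 °C for at least 48 hr. Viability was read as ATP luminescence.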
TDP1 cell noCPT = qHTS for Inhibitors of human tyrosyl-DNA phosphodiesterase 1 (TDP1): qHTS in cells in absence of CPT; DT40 Tdp1-/- hTDP1 cells, no CPT, ATP luminescence, 48 h; Potency, µM (doses to about 46.2 µM), most hits filed as inhibitors; 420,000 tested, 15% active; also: nearly all actives have a fitted effect of over 55% in size
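Camptothecin absent (DMSO only). Human TDP1-complemented DT40 knockout cells, 400 cells/well, 37 °C for minimum 48 hr; ATP measured via CellTiter-Glo, 30 min dark incubation, luminescence.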
IL1B secr inh = inhibitors of inflammasome signaling (IL-1 beta secretion). THP-1 LPS/ATP IL-1B secretion, AlphaLISA, 16 h; active compounds read low. activity change, % at 57.5 µM. 360,000 tested, 4.7% active; in the data active = activity change below about -50%; inconclusive = mostly about -30% to -49%
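THP-1 cells pretreated 1 hr with compounds (up to 57.5 uM final), then stimulated with LPS (250 ng/mL final) plus ATP (1.25 mM final); secreted IL-1B measured by AlphaLISA after 16 hr, decreased signal indicating inhibition.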
Each line names hits and unclear results; the compound was inactive in the other large screens. Unless noted, calls follow the shape of the dose curve; as a rule, active = well fitted curve in the direction sought with a large enough effect; inconclusive = small, poorly fitted or top-dose-only effect, or another doubt; inactive = no such curve, though single readings can be large; an effect the other way counts as inactive or inconclusive.

O=S(=O)(c1ccc2c(c1)OCCO2)N1CCN(S(=O)(=O)c2ccccc2F)CC1	none (no result: TGFb SMAD3 inh, HepG2 tox, DT40 TDP1 CPT, TDP1 cell noCPT, IL1B secr inh)
CCCCc1noc2c1/C(=N\O)CC(c1ccccc1)C2 (stereo not given)	none
CCCCCCN1C[C@@H](n2cc(COC(=O)c3ccccc3)nn2)[C@H](O)C[C@@H]1c1ccc(C)cc1	DT40 TDP1 CPT 18µM, TDP1 cell noCPT 12µM (no result: TDP1 inh)
Cc1ccc(C(=O)NCCc2nnc3n2CCN(Cc2ccc4ccccc4c2)CC3)c(C)c1	TDP1 cell noCPT inconclusive (no result: TDP1 inh, TGFb SMAD3 inh, HepG2 tox, IL1B secr inh)
CCOC(=O)Cn1c(COc2ccccc2OC)[n+](C)c2ccccc21	DT40 TDP1 CPT inconclusive (no result: TDP1 inh)
COc1ccc(CNCCC(c2ccc(OC(C)C)cc2)c2ccccc2OC)cc1 (stereo not given)	TGFb SMAD3 inh inconclusive, DT40 TDP1 CPT 13µM, TDP1 cell noCPT 12µM, IL1B secr inh -97 (no result: TDP1 inh)
CN(C)CCN1CCN(C2CN(Cc3cn(Cc4ccccc4)nn3)S(=O)(=O)C2)CC1 (stereo not given)	none (no result: TDP1 inh, TGFb SMAD3 inh, HepG2 tox)
C[C@@H]1CN([C@H](C)CO)C(=O)CCCn2cc(nn2)CO[C@H]1CN(C)C(=O)Nc1cccc(F)c1	none (no result: TDP1 inh)
O=C1NC(Cc2ccccc2)c2nc3cc(F)ccc3c(=O)n2-c2ccccc21 (stereo not given)	none (no result: TGFb SMAD3 inh, HepG2 tox, DT40 TDP1 CPT, TDP1 cell noCPT, IL1B secr inh)
CCCC(=O)N(C1CC(C)C(C#N)(C#N)C1(C#N)C#N)N(C)C (stereo not given)	TGFb SMAD3 inh 11.2µM, DT40 TDP1 CPT 1.3µM, TDP1 cell noCPT 2.31µM, IL1B secr inh -100.7 (no result: TDP1 inh)
O=C(c1ccoc1)N1CCN(c2cc(-c3ccco3)nc3cc(-c4ccccc4)nn23)CC1	TGFb SMAD3 inh inconclusive, DT40 TDP1 CPT 8.2µM, TDP1 cell noCPT 7.3µM (no result: TDP1 inh)
CCN(CC)CCCNc1nc2cc(OC)c(OC)cc2c2nc(-c3cccnc3)nn12	DT40 TDP1 CPT 15µM, TDP1 cell noCPT 13µM, IL1B secr inh -90
CCc1nc2nc(C)cc(Nc3ccc(OC)cc3OC)n2n1	none (no result: IL1B secr inh)
CCCc1[nH]nc2c1C(c1cn[nH]c1-c1ccc(F)cc1)C(C#N)=C(N)O2 (stereo not given)	TGFb SMAD3 inh inconclusive, DT40 TDP1 CPT 9.2µM, TDP1 cell noCPT 10µM, IL1B secr inh -90
CCN(C(=O)c1nn(-c2ccc(C)cc2)c(=O)c2c1c1ccccc1n2C)c1ccc(F)cc1	DT40 TDP1 CPT inconclusive, TDP1 cell noCPT 13µM (no result: IL1B secr inh)
CCOc1cc(C(=O)Nc2cccc(OCC(=O)N3CCOCC3)c2)cc(OCC)c1OCC	none
COCCCC1CCN(C(=O)c2cc(COc3cc(C)ccc3C)on2)CC1	DT40 TDP1 CPT inconclusive, TDP1 cell noCPT inconclusive
O=C(CCNC(=O)c1ccc(Br)cc1)NCCCSc1ccccc1	none
CCCN(Cc1cccs1)C(=O)Nc1ccc(Br)cc1F	none (no result: IL1B secr inh)
CC(=O)Nc1ccc(SCCN2CCN(CC(C)C)CCC2=O)cc1	TGFb SMAD3 inh inconclusive (no result: DT40 TDP1 CPT, TDP1 cell noCPT, IL1B secr inh)
c1ccc(-c2ncc(CSc3nncn3-c3ccccc3)s2)cc1	DT40 TDP1 CPT inconclusive, TDP1 cell noCPT 18µM
C[C@H](NC(=O)CCC1CCC(=O)N1)c1ccccc1 (stereo not given in full)	none (no result: TDP1 inh, DT40 TDP1 CPT, TDP1 cell noCPT, IL1B secr inh)
CCc1n[nH]c2c1/C(=N\O)CC(c1ccccc1)C2 (stereo not given)	DT40 TDP1 CPT inconclusive, TDP1 cell noCPT 23µM
COc1ccc(CCCNC(=O)C2Cc3c(-c4ccccc4)ccnc3O2)cc1 (stereo not given)	TGFb SMAD3 inh inconclusive, DT40 TDP1 CPT 6.5µM, TDP1 cell noCPT 5.8µM (no result: TDP1 inh)
Cn1c(=O)cc(SCC(=O)N2CCN(C3CCCCC3)CC2)c2ccccc21	DT40 TDP1 CPT inconclusive, TDP1 cell noCPT inconclusive, IL1B secr inh -60.3 (no result: TDP1 inh)
CC(=O)NC(c1cccc(F)c1)c1nc(-c2cnn(C)c2)cs1 (stereo not given)	DT40 TDP1 CPT inconclusive, TDP1 cell noCPT 23µM (no result: TDP1 inh)
CCCCCCCCNc1ccccc1S(=O)(=O)NCc1ccccc1	TGFb SMAD3 inh inconclusive, DT40 TDP1 CPT inconclusive, TDP1 cell noCPT 18.4µM
CN(C)/N=C/c1c(O)ccc2ccccc12	none
CC(C)c1nc(C(=O)N2CCCC(CCC(=O)N(C)CCc3ccccn3)C2)cs1 (stereo not given)	none
CCOc1ccc(C(=O)NCCCN2CCOCC2)cc1OCC	none
Nc1c(C(=O)NCc2ccc(Cl)cc2)sc2nc(-c3ccc(F)cc3)ccc12	TGFb SMAD3 inh inconclusive, DT40 TDP1 CPT 18µM, TDP1 cell noCPT 21µM (no result: IL1B secr inh)
COC(=O)c1ccc(OS(=O)(=O)c2ccc(NC(C)=O)cc2)cc1	DT40 TDP1 CPT 12µM, TDP1 cell noCPT inconclusive
COC(=O)c1ccccc1NC(=O)c1ccc(F)cc1F	none (no result: TGFb SMAD3 inh, HepG2 tox, DT40 TDP1 CPT, TDP1 cell noCPT, IL1B secr inh)
CCO[C@H]1OC(C(=O)NC2CC2)=C[C@@H](c2ccccc2)[C@@H]1CCCO	DT40 TDP1 CPT inconclusive, TDP1 cell noCPT inconclusive
O=C(CSc1nc2ccccc2c(=O)n1CC1CCCO1)NCc1ccccc1 (stereo not given)	none
Cc1cc(C)cc(NC(=O)CSc2oc(-c3cccs3)nc2S(=O)(=O)c2ccccc2)c1	DT40 TDP1 CPT 21µM, TDP1 cell noCPT 5.8µM (no result: IL1B secr inh)
COc1ccc2cc(C)c3nnc(SCC(=O)Nc4nc(-c5ccccc5)cs4)n3c2c1	DT40 TDP1 CPT inconclusive, TDP1 cell noCPT 4.61µM
CN(Cc1ccccc1)CC(O)CN(C)Cc1ccccc1	DT40 TDP1 CPT inconclusive (no result: TDP1 inh)
COc1ccc(-c2nc3cnc(OC)nc3n(C[C@H]3CCCO3)c2=O)cc1	none (no result: TDP1 inh, TGFb SMAD3 inh, HepG2 tox, IL1B secr inh)
CC1(C)CC2CC(C)(CN2C(=O)COC(=O)c2ccc(Cl)cc2N)C1 (stereo not given)	TDP1 cell noCPT 23.1µM
